This test is described as follows: compound effects on differentiated 3T3-L1 adipocyte viability – cell-based, 3T3-L1 adipocytes, calcein-AM fluorescence, 48 h, basal, profiling panel (AID 1163). Further: test concentration not given here. The conditions noted are these: 3T3-L1 adipocytes viability, higher = more signal.
For the compound `C=CC[C@@]12N=C(c3ccc(OCCCO)cc3)O[C@@H]1c1ccccc1N(CCS(=O)(=O)c1ccccc1)C2=O`, the z-score was 0.962.
Turning to `CN(C)CCCNC(=O)[C@@]1(C)c2ccccc2C(=O)N(Cc2cc(C(F)(F)F)cc(C(F)(F)F)c2)[C@H]1c1ccc(CO)cc1`, the z-score was 0.157.
The result for `CC(C)NC(=O)[C@@]1(C)c2ccccc2C(=O)N(C(C)C)[C@H]1c1ccc(CO)cc1` reads 0.545.
Regarding `O=C(N1CCCCC1)[C@@]1(Cc2ccccc2)COC(c2ccc(OCCCO)cc2)=N1`, the z-score is 0.675.
The figure for `O=C1C[C@@](C(=O)NCC(F)(F)F)(c2ccc([N+](=O)[O-])cc2)[C@@H](c2ccc(CO)cc2)N1C1CCCCC1` is -1.03; for `O=C1c2ccccc2[C@](Cc2ccccc2I)(C(=O)NCc2ccccc2)[C@H](c2ccc(CO)cc2)N1C1CCCCC1` it is 1.03.
The result for `C=CC[C@@]1(C(=O)N2CCCCC2)N=C(c2ccc(OCCCO)cc2)O[C@@H]1c1ccccc1` reads 0.533; that for `C=CCOC(=O)[C@@H]1[C@H]2C(=O)O[C@H](c3ccccc3)[C@H](c3ccccc3)N2[C@H](c2ccc(OCCOC(=O)[C@H]3C[C@H]4C(=O)N[C@@H](CCCC[N+](C)(C)C)C(=O)N4[C@H]3c3ccc(O)cc3)cc2)[C@@]12C(=O)Nc1ccc(I)cc12`, -1.19.
With `C[C@H]1ON(c2ccc(C(=O)OC(C)(C)C)cc2)[C@@H](c2ccc(O)cc2)[C@@H]1C(=O)N1C(=O)OC[C@@H]1c1ccccc1`, the z-score is 0.97.
The figure for `Cc1c(NC(=O)/C(C#N)=C/C=C/c2ccccc2[N+](=O)[O-])c(=O)n(-c2ccccc2)n1C` is -0.355; for `CC(C)(C)OC(=O)CC[C@]1(C(=O)NCCN2CCOCC2)N=C(c2ccc(OCCCO)cc2)O[C@H]1c1ccccc1N=[N+]=[N-]` it is 0.303; for `CCOC(=O)[C@H]1C/C=C/C[C@H](C(=O)OCC)C(=O)O[C@H]2[C@@H](OC)O[C@H](CO)[C@@H](OC(=O)Nc3ccc(OC)cc3)[C@@H]2OC1=O` it is 0.202.
The result for `O=C1NC(=O)C2C1C=CC(C(O)c1c(F)cccc1Cl)N2Nc1ccccn1` (stereo not given) reads -0.92; that for `COc1ccc([Si](C)(C)[C@@H]2[C@@H](CCO)O[C@]3(C(=O)N(Cc4cccc(N5C(=O)c6ccccc6Oc6ccccc65)c4)c4ccccc43)[C@H]2C)cc1`, -0.472; that for `Cc1ccc(S[C@]2(C(=O)NCc3ccccc3)CC(=O)N(C(C)C)[C@@H]2c2ccc(CO)cc2I)cc1`, 0.152.
The result for `CC(C)CCC[C@@H](C)[C@H]1CC[C@@]2(C)C3=C(CC[C@]12C)[C@@]1(C)CC[C@H](OC(=O)c2ccc(Br)cc2)C(C)(C)C1CC3` (stereo not given in full) reads 0.889; that for `NC(=O)N1C(=O)C2C(C1=O)C1C=C(c3ccc(CO)cc3)C2C(C2CC2)N1Cc1sc2ccccc2c1Cl` (stereo not given), 0.21.
With `C=CCN1C(=O)[C@@]2(O[C@@H](CCn3cc([C@H](O)c4ccccc4)nn3)[C@H]([Si](C)(C)c3ccc(OC)cc3)[C@H]2C)c2ccccc21`, the z-score is 0.432.
The result for `CC1CC/C=C\[C@H]2OC34C=CCN(CCN5CCOCC5)C(=O)[C@H]3N(CCO)C(=O)[C@@H]4C2C(=O)O1` (stereo not given in full) reads 1.44; that for `C=CCOC(=O)[C@H]1[C@@H]2C(=O)O[C@@H](c3ccccc3)[C@@H](c3ccccc3)N2[C@@H](c2ccc(OCCOC(=O)[C@H]3C[C@H]4C(=O)N[C@@H](Cc5ccccc5)C(=O)N4[C@H]3c3ccc(O)cc3)cc2)[C@]12C(=O)Nc1ccc(I)cc12`, 0.664.
The figure for `COc1ccc(C#Cc2ccc3c(c2)[C@]2(C(=O)N3)[C@H](C(=O)N3CCc4cc(OC)c(OC)cc4C3)[C@H]3C(=O)O[C@H](c4ccccc4)[C@H](c4ccccc4)N3[C@@H]2c2ccc(O)cc2)cc1` is -0.163; for `O=C1O[C@@H](c2ccccc2)[C@@H](c2ccccc2)N2[C@@H](c3ccccc3OCCO)[C@]3(C(=O)Nc4ccccc43)[C@@H](C(=O)NC[C@H](O)c3ccccc3)[C@H]12` it is 0.0155; for `C[C@]1(C(=O)NC2CC2)c2ccccc2C(=O)N(Cc2ccc(OC(F)(F)F)cc2)[C@H]1c1ccc(CO)cc1` it is -0.138.
The figure for `NC(=O)NCC#Cc1ccc2c(c1)[C@]1(C(=O)N2)[C@H](C(=O)Nc2nc3ccccc3s2)[C@H]2C(=O)O[C@H](c3ccccc3)[C@H](c3ccccc3)N2[C@@H]1c1ccc(O)cc1` is 1.28; for `COc1ccc(CCNC(=O)[C@@]2(Sc3ccc(C)cc3)CC(=O)N(Cc3cc(C(F)(F)F)cc(C(F)(F)F)c3)[C@@H]2c2ccc(CO)cc2I)cc1` it is -0.208.

These data come from PubChem BioAssay.
